Bioassay records from PubChem.
Luciferase inh: inhibitors of firefly (Photinus pyralis) luciferase | AID 1347043 | purified P. pyralis luciferase, luminescence, biochemical | 76,000 compounds, 2.5% hits | Potency, µM (titrated, usually from 115 µM), actives largely listed as inhibitors; also: nearly all actives have a fitted effect of over 65% in size
Target sequence (P08659 whole entry, looked up): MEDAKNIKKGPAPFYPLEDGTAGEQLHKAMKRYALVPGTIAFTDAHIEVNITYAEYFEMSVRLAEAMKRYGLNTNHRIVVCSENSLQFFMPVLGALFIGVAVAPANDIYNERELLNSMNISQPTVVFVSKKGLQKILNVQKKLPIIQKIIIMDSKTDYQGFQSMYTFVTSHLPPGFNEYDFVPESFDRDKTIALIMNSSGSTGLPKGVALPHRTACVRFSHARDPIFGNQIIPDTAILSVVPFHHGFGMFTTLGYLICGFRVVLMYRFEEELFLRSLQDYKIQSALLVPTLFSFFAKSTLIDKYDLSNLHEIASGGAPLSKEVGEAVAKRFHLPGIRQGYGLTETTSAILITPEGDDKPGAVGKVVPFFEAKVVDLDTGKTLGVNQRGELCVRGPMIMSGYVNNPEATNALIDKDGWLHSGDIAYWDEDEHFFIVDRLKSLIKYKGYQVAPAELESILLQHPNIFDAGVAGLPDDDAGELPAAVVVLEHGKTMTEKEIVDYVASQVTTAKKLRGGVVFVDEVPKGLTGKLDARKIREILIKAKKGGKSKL
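Luminescence read by CCD imaging after purified firefly luciferase (10nM final) was added to substrate buffer holding 10uM D-luciferin and 10uM ATP, pH 7.5, pre-dosed with compound.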
SNCA expr inh: SNCA gene expression inhibition. HEK-293 SNCA-luciferase knock-in, luminescence, 24 h. Potency, µM (doses to about 57.2 µM), without a hit: at the top dose activity change, negative = inhibition, most hits filed as inhibitors. 140,000 compounds, 0.17% hits. AID 1671194;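 also: plate controls were DMSO cells for no effect and cell-free wells for full effect; nearly all actives have a fitted effect of over 45% in size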
3T3 cytotox: NIH 3T3 cell cytotoxicity; NIH 3T3 viability, CellTiter-Glo ATP luminescence, 48-72 h; Potency, µM (titrated, usually from 96.7 µM), inactives show at the top dose activity change, negative = cytotoxicity, hits mostly inhibitors; 94,000 compounds, 4.3% hits; AID 1345082; also: nearly all actives have a fitted effect of over 55% in size
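Cytotoxicity was measured by CellTiter-Glo ATP luminescence after 48 or 72 h compound exposure at 37 °C. Mouse NIH 3T3 fibroblasts were seeded at 400 cells/well and dosed by 23 nL pin transfer.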
SNCA viab count: cell viability loss counter-screen | HEK-293-SNCA-luc viability, GF-AFC fluorescence, 24 h | Potency, µM (titrated, usually from 57.1 µM), without a hit: at the top dose activity change, negative = cytotoxicity, actives largely listed as cytotoxic | 150,000 compounds, 0.12% hits;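 also: 0% = DMSO-treated cells and -100% = medium-only wells without cells; nearly all actives have a fitted effect of over 30% in size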
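Cytotoxicity counterscreen: after 24 h compound treatment of genome-edited SNCA-luciferase HEK-293 cells, live-cell protease substrate GF-AFC read by fluorescence after 30 min; activity scaled between DMSO (0%) and medium-only (-100%), curves Hill-fitted.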
NPR1 antag: antagonists of human natriuretic peptide receptor Npr1; HEK293 hNpr1 GloSensor cGMP, ANP-stimulated luminescence; P16066; 76,000 compounds, 1.6% hits; Potency, µM (doses to about 46.3 µM), for inactives: at the top dose activity change, negative = inhibition, most hits filed as inhibitors; calls by dose curve; also: nearly all actives have a fitted effect of over 60% in size
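Compound pre-incubated 30 min at room temperature on GloSensor-loaded HEK293 cells stably carrying hNpr1 and the pGS-40F cGMP biosensor. Stimulation uses hNppA at 0.1 nM final; luminescence is taken at baseline and 20 min post-agonist.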
HEK cytotox: HEK 293 cell cytotoxicity | HEK 293 viability, ATP luminescence (CellTiter-Glo), 48-72 h | Potency, µM (doses to about 115 µM), for the others: at the top dose activity change, negative = cytotoxicity, usual class: inhibitors | 94,000 compounds, 6.6% hits; also: nearly all actives have a fitted effect of over 60% in size
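Read-out: CellTiter-Glo ATP luminescence. Cells: HEK 293, 250 cells/well. Exposure: 48 or 72 hr, 37 degree Celsius.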
Numbers without * were called inactive; i = inactive; ? = inconclusive; . = no result shown; [ ] = another dose, or the depositor's remark. Shown are actives, neighbours in structure and some others; about 7.2% of the full set was active somewhere. Unless noted, calls follow the shape of the dose curve; as a rule, active = well fitted curve in the direction sought with a large enough effect; inconclusive = small, poorly fitted or top-dose-only effect, or another doubt; inactive = no such curve, though single readings can be large; an effect the other way counts as inactive or inconclusive. Unless noted, % is scaled to controls: 0 for no effect and ±100 for the full control effect; potency is read from the fitted curve at half-maximal effect.

SMILES | Luciferase inh | SNCA expr inh | 3T3 cytotox | SNCA viab count | NPR1 antag | HEK cytotox
CCN1C(=O)C(CC(=O)NC2CCCCC2)Sc2ncccc21 (stereo unspecified) | i | 64% | 2% | 7% | 3% | -30%
CN(C)CCNC(=O)C(C)(C)Oc1nn(CCOc2ccccc2)c2ccccc12 | i | 6%[87.6 µM] | 25µM* | -8%[87.6 µM] | -15%[70.6 µM] | 89µM*
CCOc1ccc(NC(=O)Cn2cccc2-c2nc(-c3ccccc3)no2)cc1 | i | 4% | ? | ? | -4% | 28µM*
O=C(Nc1cccnc1)c1ccc2c(c1)OCCN(c1cccc(OC(F)(F)F)c1)C2 | i | ? | ? | ? | ? | 28µM*
CCN1CCN(CC(O)COc2cccc(CNC3(c4ccccc4)CC3)c2)CC1 (stereo unspecified) | i | 14% | ? | -6% | 6% | 32µM*
COc1ccc(-c2cc(-c3c(C)noc3C)cc3c2C(=O)N(C)C3)cn1 | i | -16%[87.6 µM] | ? | -15%[87.6 µM] | ? | 79µM*
COc1ccccc1Oc1c(CCC(=O)NCc2ccccc2)c(C)nn1-c1ccc(F)cc1 | i | -2% | ? | ? | -24% | ?
O=C(NCc1cccs1)c1csc(N2CCN(c3ccc(F)cc3)CC2)n1 | i | ? | ? | -12% | ? | 32µM*
O=C(c1cc(Cl)ccc1F)N1CCN(c2cc(-c3ccccc3)[nH]n2)CC1 | i | 17% | ? | -4% | -20% | ?
COCCNC(=O)c1cc(C2CC2)nc2c1c(C1CCCN1)nn2-c1ccccc1 (stereo unspecified) | . | 203% | ? | 2% | . | 79µM*
Cc1cccc(-c2noc(CCC(=O)N3CCC(C)(c4noc(C5CC5)n4)CC3)n2)c1 | i | -2% | ? | -6% | ? | ?
Fc1ccccc1-n1ncc2c1ncn1nc(-c3ccccc3Cl)nc21 | . | 121% | . | 0% | . | .
O=C(NCC(F)(F)F)c1cc(-c2cc(Cl)cc(Cl)c2)c2cccn2n1 | . | -19% | ? | 0% | . | 40µM*
CCC(CC)C(=O)N1CC[C@H]2NC(=O)N(c3ccc(C(C)C)cc3)C(=O)[C@H]21 | i | -12%[87.6 µM] | 4%[174 µM] | -7%[87.6 µM] | -11%[70.6 µM] | ?
COc1ccc(CN2CCNc3cc(-c4ccccc4)ncc3C2)cc1 | ? | ? | ? | -25%[87.6 µM] | -20%[70.6 µM] | 50µM*
CC1(c2noc(-c3ccccn3)n2)CCN(C(=O)CCCc2nc3ccccc3s2)CC1 | i | -11% | ? | -9% | ? | 40µM*
COc1ccccc1C(=O)NCc1nnc2cc(-c3nc(C(C)C)no3)ccn12 | i | 6% | 3% | 1% | 3% | ?
Cc1cc(Cn2cc3c4c(cccc42)[C@H](CC(C)C)N[C@H](C(=O)N2CCN(C)CC2)C3)no1 | i | 3% | ? | -4% | 2% | ?
COc1cc(CN2CC[C@H](c3nc4ccccc4o3)C2)cc(OC)c1OC | i | -27%[87.6 µM] | ? | -12%[87.6 µM] | -23%[70.6 µM] | 71µM*
COCCN1C(=O)c2ccccc2C(C(=O)Nc2nnc(COC)s2)C12CCCCC2 (stereo unspecified) | i | -3% | ? | -4% | -4% | -9%
Cc1cccc(C(=O)N2CC(Oc3ccc(-c4nc(-c5ccccc5)no4)cc3)C2)c1 | i | 16% | -28% | -2% | -5% | ?
COc1ccc(-c2ccc3nc(-c4ccccc4)oc3c2)c(OC)c1OC | i | -11% | ? | 14% | 3% | 45µM*
CN1CC(=O)N(C2CCCC2)Cc2c(NCc3cccc(Cl)c3)ncnc21 | . | 18% | ? | -9% | . | ?
O=C(COc1ccccc1)NC[C@H]1Cn2c(-c3ccc(Cl)cc3)cnc2CO1 | i | 5%[87.6 µM] | ? | -17%[87.6 µM] | -13%[70.6 µM] | 100µM*
COc1cc(OC)cc(C(=O)N2CCCN(c3cc(-c4ccc(C)c(C)c4)[nH]n3)CC2)c1 | i | -6% | ? | -8% | -15% | ?
SMILES | Luciferase inh | SNCA expr inh | 3T3 cytotox | SNCA viab count | NPR1 antag | HEK cytotox
Cc1cc(C)c2[nH]c(C(=O)N3CCN(Cc4ccccc4)C(=O)C3C)c(C)c2c1 (stereo unspecified) | i | 4% | 25µM* | 4% | 5% | 35µM*
COc1ccccc1C(=O)N1CCC(N2C(=O)c3c(c(C)nn3-c3ccccc3)C2C)CC1 (stereo unspecified) | . | . | ? | . | . | 40µM*
CC#CCn1cc2c3c(cccc31)[C@H](CC(C)C)N[C@H](C(=O)NC(C)C)C2 | i | ? | 71µM* | -2%[87.6 µM] | -2%[70.6 µM] | 50µM*
COc1ccc(C(=O)N2CCn3c(nnc3C3CC3)C2)cc1 | i | 2%[87.6 µM] | -3%[138 µM] | -4%[87.6 µM] | 0%[70.6 µM] | i
COc1cc(C)c2c(c1C)C[C@H](C(C)C(=O)NCc1cccs1)CC2 (stereo partly specified) | i | -16%[87.6 µM] | 35µM* | -16%[87.6 µM] | -9%[70.6 µM] | ?
CCOc1ccc(CN2CCNC(=O)C2CC(=O)N2CCCCCC2)cc1 (stereo unspecified) | i | 23% | -21% | 7% | -3% | -11%
O=C(NCc1ccc(F)cc1)[C@H]1CN(Cc2ccccc2)C[C@H]1C(=O)O | i | ? | -18% | -1% | -14% | -17%
Cc1nccn1-c1ccc(CNC(=O)c2cn(-c3ccccc3)nn2)cc1 | i | ? | ? | -6% | -19% | ?
COc1cc(-c2nc(CN3CCCC(CN)C3)c(C)o2)cc2c1OCO2 (stereo unspecified) | i | 5% | ? | -7% | -3% | 40µM*
c1ccc2c(N3CCN(Cc4cc5n(n4)CCNC5)CC3)nsc2c1 | i | -11% | ? | -19% | 4% | 40µM*
N#Cc1ccc(-c2c(-c3ccccc3)ncn2CCNc2cccnc2)cc1 | i | 33% | -12% | -3% | -28% | -22%
Cc1nn(-c2ccccc2)c2c1C(C)N(C1CCCN(C(=O)C3CC3)C1)C2=O (stereo unspecified) | . | . | -11% | . | . | -2%
Cc1nn(-c2ccccc2)c(Oc2ccccc2F)c1CCC(=O)NC1CC1 | i | -4% | ? | 2% | -22% | ?
CCNc1ccnc(NC2CCCc3c2cnn3-c2ccc(C)c(C)c2)n1 (stereo unspecified) | ? | 5% | 28µM* | -14% | 3% | 40µM*
O=C(NC1CCCCC1)[C@@H]1Cc2nc[nH]c2CN1Cc1ccc(Cl)cc1 | i | 8%[87.6 µM] | ? | -13%[87.6 µM] | -10%[70.6 µM] | ?
COC(=O)[C@]12CCC(C)(C)C[C@@H]1[C@@H]1C(=O)C=C3[C@@]4(C)C=C(C#N)C(=O)C(C)(C)[C@@H]4CC[C@@]3(C)[C@]1(C)CC2 | . | 8.6µM* | . | 14µM* | . | .
